This passage reports composite z-score and z-score results from PubChem BioAssay.

SMILES strings stand for the structures. Values joined by “and” are separate entries in the source; they are usually repeats but may differ in a detail not shown here. Equal entries are not always repeated. Where a structure was tested more than once in an assay, its records may differ in their call. Active and inactive are the calls of the source.

A short description of experiment [1]: small molecules captured by biotinylated probe aFSTL3 – biochemical, small-molecule microarray, fluorescence 635/667, stem cell growth factor project, primary screen (AID 1064).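 Also: measures binding of the biotinylated anti-FSTL3 antibody to printed compounds.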 The conditions noted are these: higher = more signal.
Experiment [2] is described as follows: binders from COS7 lysate, DM2A8 probe, primary screen, torsin A project, cell lysate, small-molecule microarray, fluorescence 635/667 (AID 1065). The settings on record: higher = more signal, COS7 lysate expressing mutant human TOR1A.
Experiment [3] in a line: small molecules captured by biotinylated probe aFGF2 – biochemical, small-molecule microarray, fluorescence 635/667, stem cell growth factor project, primary screen (AID 1067).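 Also: measures binding of biotinylated aFGF2 protein to printed compounds on slides; z-score merges feature fluorescence and signal-to-noise across triplicate slides.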 The conditions noted are these: higher = more signal.
The nature of experiment [4]: small molecules captured by biotinylated probe aFGF10 – biochemical, small-molecule microarray, fluorescence 635/667, stem cell growth factor project, primary screen (AID 1071).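 Also: score merges 667 nm spot intensity and signal to noise from triplicate slides.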 The settings on record: higher = more signal.
The target of experiment [5] is Neurogenic locus notch homolog protein 2 (Homo sapiens) (UniProt Q04721). Kind of experiment: small molecules binding Notch2 protein – biochemical, small-molecule microarray, 635 nm fluorescence, stem cell growth factors, primary screen (AID 1073). The settings on record: higher = more signal.
For experiment [6], the target named is Pro-neuregulin-1, membrane-bound isoform (Homo sapiens) (UniProt Q02297). Put plainly: small molecules binding neuregulin-1 protein – biochemical, small-molecule microarray, fluorescence 635/667, psychiatric disease protein project, primary screen (AID 1075).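 Also: score combines 667 nm spot fluorescence with signal to noise.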 The conditions noted are these: NRG1 binding, 635 nm fluorescence, higher = more signal.
Pro-neuregulin-1, membrane-bound isoform (Homo sapiens), sequence (Q02297 whole entry, looked up, the tested form may be a part, canonical isoform): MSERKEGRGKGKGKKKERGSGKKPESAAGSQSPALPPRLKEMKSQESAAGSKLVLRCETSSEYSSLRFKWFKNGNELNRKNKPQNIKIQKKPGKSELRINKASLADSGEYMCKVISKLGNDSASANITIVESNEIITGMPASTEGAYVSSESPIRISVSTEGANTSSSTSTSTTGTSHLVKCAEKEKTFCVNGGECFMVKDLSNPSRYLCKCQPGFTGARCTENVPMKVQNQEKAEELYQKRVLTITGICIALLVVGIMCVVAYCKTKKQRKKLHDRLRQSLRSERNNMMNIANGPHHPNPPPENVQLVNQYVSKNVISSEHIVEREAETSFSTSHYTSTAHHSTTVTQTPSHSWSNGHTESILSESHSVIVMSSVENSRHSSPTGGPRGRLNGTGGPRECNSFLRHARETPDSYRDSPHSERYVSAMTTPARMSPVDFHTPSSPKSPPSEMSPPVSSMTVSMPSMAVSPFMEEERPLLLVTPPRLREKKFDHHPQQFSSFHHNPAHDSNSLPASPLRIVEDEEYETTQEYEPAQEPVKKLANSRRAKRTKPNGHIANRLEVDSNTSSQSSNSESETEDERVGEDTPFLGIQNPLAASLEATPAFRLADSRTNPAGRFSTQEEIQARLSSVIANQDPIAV
Experiment [7] deals with Neuregulin-1 EGF-like domain. Put plainly: small molecules binding NRG1 EGF domain – biochemical, small-molecule microarray, 635 nm fluorescence, primary screen (AID 1081).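 Also: binding of the protein to compounds printed on small-molecule microarray slides.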 The conditions noted are these: higher = more signal.
Experiment [8] can be described thus: FRG1 expression reporter modulators in myotubes – cell-based, C2C12 myotubes, firefly/Renilla luciferase, luminescence, FRG1 inhibition for FSHD, primary screen (AID 1084). The conditions noted are these: FRG1 promoter luciferase, higher = more signal, called active from +8 up or from −8 down.
Experiment [9] in a line: small molecules captured by biotinylated probe aFST – biochemical, small-molecule microarray, fluorescence 635/667, stem cell growth factor project, primary screen (AID 1086).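 Also: score merges 667 nm fluorescence with signal-to-noise of each printed compound spot.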 The settings on record: higher = more signal.
Experiment [10] can be described thus: binders of probe aHhip on microarray, primary screen, stem cell growth factor project, biochemical, small-molecule microarray, fluorescence 635/667 (AID 1087).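 Also: score merges spot fluorescence at 667nm with spot signal to noise ratio.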 The settings on record: higher = more signal.
For experiment [11], the system named is PRMT1 (protein arginine N-methyltransferase 1). Put plainly: small molecules binding arginine methyltransferase PRMT1 – biochemical, small-molecule microarray, 635 nm fluorescence, primary screen (AID 1088).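 Also: binding of Prmt1 protein to compounds spotted on small-molecule microarray slides.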 The settings on record: higher = more signal.
Experiment [12] is described as follows: growth effects on S. cerevisiae YJM789 – YJM789 clinical isolate, OD600, 24 h, basal, primary screen (AID 1089).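 Also: growth of clinical yeast isolate S. cerevisiae YJM 789 seeded 1000 cells per well; test concentration not given here.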 The settings on record: higher = more signal, called active from +8 up or from −8 down.
Experiment [13] can be described thus: S. pombe growth modifiers, basal conditions – strain 972, OD600, 24 h, no modulator, primary screen (AID 1090).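 Also: basal condition with compound alone and no growth modifier present; test concentration not given here.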 The settings on record: S. pombe 972 growth, higher = more signal, called active from +8 up or from −8 down.
Experiment [14] is described as follows: budding yeast growth modifiers under rapamycin – strain BY4716, OD600, 96 h, primary screen (AID 1091). Also: test concentration not given here. The settings on record: S. cerevisiae BY4716 + rapamycin, higher = more signal, called active from +8 up or from −8 down.
The target in experiment [15] is Torsin-1A-interacting protein 2 (Homo sapiens) (UniProt Q8NFQ8). Kind of experiment: small molecules binding lysate-expressed LULL1 – cell lysate, human LULL1 lysate, 635/667 nm fluorescence, primary screen (AID 1092).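 Also: score merges per-feature 667 nm fluorescence with signal-to-noise.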 The conditions noted are these: small-molecule microarray, hLULL1 lysate binding, 635 nm fluorescence; higher = more signal.
Torsin-1A-interacting protein 2 (Homo sapiens), sequence (Q8NFQ8 whole entry, looked up): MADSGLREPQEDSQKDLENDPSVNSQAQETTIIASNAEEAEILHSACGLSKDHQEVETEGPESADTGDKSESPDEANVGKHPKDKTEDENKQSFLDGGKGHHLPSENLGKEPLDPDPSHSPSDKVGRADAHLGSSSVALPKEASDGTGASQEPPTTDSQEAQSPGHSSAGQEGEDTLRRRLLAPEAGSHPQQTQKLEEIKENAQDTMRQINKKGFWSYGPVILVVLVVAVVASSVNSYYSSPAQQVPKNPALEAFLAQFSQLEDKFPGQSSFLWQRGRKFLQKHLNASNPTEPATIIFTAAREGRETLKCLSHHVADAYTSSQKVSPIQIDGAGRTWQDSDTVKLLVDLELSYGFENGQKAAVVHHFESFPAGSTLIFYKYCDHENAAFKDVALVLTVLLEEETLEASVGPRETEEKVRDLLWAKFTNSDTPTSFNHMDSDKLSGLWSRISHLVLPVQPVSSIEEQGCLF
Experiment [16] is described as follows: optical density change of DRC41 E. coli – strain DRC41, OD650, 24 h, E. coli filamentation project, primary screen (AID 1093).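 Also: MC1000 strain lacking acrAB efflux and sulA so SOS filamentation is blocked; test concentration not given here.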 The conditions noted are these: E. coli DRC41 growth, higher = more signal, called active from +8 up or from −8 down.
A short description of experiment [17]: probe aLefty2 binding to arrayed compounds – biochemical, biotinylated probe, 635/667 nm fluorescence, primary screen (AID 1094).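 Also: score merges spot fluorescence near 667 nm with spot signal-to-noise ratio.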 The conditions noted are these: small-molecule microarray, higher = more signal.
Experiment [18] has as its system Noggin (protein binding on small-molecule microarray). Put plainly: small molecules binding Noggin protein – biochemical, 635/667 nm fluorescence, primary screen (AID 1095).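 Also: score merges 667 nm feature fluorescence with signal to noise over triplicate slides.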 The settings on record: 635 nm fluorescence, higher = more signal.
The target in experiment [19] is Neurogenic locus notch homolog protein 3 (Homo sapiens) (UniProt Q9UM47). Put plainly: small molecules binding NOTCH3 protein – biochemical, 635/667 nm fluorescence, primary screen (AID 1096). The settings on record: small-molecule microarray, 635 nm fluorescence, higher = more signal.
Neurogenic locus notch homolog protein 3 (Homo sapiens), sequence (Q9UM47 whole entry, looked up): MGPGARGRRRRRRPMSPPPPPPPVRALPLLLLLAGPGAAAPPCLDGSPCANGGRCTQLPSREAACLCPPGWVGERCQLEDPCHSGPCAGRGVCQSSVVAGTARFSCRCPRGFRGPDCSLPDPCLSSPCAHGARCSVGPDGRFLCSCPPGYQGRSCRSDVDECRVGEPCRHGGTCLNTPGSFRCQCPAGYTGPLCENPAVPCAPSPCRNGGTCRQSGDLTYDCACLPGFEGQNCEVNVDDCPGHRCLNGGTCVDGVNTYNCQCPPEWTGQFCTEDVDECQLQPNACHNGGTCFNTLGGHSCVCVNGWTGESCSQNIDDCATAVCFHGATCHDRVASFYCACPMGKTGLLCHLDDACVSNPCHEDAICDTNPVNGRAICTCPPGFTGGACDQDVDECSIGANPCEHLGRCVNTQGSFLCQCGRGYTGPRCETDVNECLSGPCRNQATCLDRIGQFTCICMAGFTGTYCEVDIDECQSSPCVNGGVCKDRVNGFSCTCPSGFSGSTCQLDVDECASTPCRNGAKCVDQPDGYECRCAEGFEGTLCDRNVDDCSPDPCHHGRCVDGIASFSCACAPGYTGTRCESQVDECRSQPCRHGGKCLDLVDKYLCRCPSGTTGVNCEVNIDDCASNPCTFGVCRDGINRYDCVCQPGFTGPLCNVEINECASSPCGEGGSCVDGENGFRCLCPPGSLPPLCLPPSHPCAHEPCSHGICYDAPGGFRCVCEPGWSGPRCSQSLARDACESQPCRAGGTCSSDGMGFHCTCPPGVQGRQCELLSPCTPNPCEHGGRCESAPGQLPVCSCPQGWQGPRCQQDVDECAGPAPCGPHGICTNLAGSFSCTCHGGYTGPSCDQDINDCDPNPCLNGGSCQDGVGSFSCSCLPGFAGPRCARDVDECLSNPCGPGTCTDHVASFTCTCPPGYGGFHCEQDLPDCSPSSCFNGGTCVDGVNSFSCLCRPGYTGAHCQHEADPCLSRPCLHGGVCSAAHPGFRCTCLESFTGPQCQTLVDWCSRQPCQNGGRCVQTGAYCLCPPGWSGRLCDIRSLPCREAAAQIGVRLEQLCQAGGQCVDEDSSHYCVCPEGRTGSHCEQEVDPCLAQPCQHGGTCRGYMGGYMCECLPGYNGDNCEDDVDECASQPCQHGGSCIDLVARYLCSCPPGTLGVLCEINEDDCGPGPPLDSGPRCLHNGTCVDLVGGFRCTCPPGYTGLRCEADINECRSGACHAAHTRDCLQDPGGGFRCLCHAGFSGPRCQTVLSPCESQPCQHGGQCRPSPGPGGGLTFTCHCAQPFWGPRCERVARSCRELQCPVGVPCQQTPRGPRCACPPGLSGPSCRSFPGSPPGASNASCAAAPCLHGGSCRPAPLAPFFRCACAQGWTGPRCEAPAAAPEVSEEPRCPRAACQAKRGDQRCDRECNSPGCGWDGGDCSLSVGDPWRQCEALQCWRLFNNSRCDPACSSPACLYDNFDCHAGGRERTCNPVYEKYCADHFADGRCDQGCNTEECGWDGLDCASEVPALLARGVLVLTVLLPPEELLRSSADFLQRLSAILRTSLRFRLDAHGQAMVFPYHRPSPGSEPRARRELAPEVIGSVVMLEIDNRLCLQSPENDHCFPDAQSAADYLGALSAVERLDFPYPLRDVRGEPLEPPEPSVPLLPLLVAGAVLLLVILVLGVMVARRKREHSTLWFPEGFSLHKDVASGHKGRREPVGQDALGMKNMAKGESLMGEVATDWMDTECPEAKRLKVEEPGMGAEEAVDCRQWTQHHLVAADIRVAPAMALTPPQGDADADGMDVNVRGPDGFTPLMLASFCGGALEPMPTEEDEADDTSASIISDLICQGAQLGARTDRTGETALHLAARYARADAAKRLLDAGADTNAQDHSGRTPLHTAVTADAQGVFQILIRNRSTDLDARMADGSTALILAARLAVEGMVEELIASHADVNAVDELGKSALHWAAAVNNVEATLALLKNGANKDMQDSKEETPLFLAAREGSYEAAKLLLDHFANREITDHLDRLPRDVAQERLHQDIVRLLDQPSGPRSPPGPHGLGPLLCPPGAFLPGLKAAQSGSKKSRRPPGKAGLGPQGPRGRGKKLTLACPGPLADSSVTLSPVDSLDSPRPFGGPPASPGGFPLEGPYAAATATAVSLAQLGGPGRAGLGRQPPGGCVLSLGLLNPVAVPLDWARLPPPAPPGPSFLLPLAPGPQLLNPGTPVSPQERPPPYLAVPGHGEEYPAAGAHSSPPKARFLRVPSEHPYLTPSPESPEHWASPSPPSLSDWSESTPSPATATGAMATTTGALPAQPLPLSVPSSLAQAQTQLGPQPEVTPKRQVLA
Experiment [20] is described as follows: probe aEGFR binding to arrayed compounds – biochemical, biotinylated probe, 635/667 nm fluorescence, primary screen (AID 1097).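 Also: probe is a biotinylated anti-EGFR antibody binding compounds printed on slides; score combines fluorescence near 667 nm and signal to noise of each spot.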 The settings on record: small-molecule microarray, higher = more signal.

Take `C=CCN(CCCC)C(=O)C(c1cccs1)N(CCOCCO)C(=O)/C=C\C(=O)O` (stereo not given): the composite z-score in experiment [1] was 0.673 and -0.0069; in experiment [2], 0.878 and 0.902; in experiment [3], -0.208 and -0.23; in experiment [4], -1.36 and 0.428; in [5], -1.8 and -0.746; in experiment [6], 1.34 and 0.823. Besides, the composite z-score in [7] is 0.903 and 0.941; in [9], -0.496 and -0.114; in experiment [10], -0.134 and -0.236; in [11], -1.08 and 0.596; in experiment [15] it was 0.657 and 2.51; in experiment [17], -0.145 and -0.139. In addition, the composite z-score in experiment [18] is -1.73 and -0.798; in experiment [19], -0.852 and -0.503; in experiment [20] it was -0.236 and -0.148. The z-score in experiment [8] is -1.65 (inactive) and -0.784 (inactive); in [12], -1.98 (inactive) and -1.34 (inactive); in experiment [13] it was -0.745 (inactive) and -0.342 (inactive); in experiment [14], -0.604 (inactive) and -0.397 (inactive); in experiment [16] it was 1.02 (inactive) and 1.45 (inactive).

For the compound `O=C1[C@H]2[C@H]3[C@H](O)[C@H](O)CC(=NOCc4ccccc4)[C@H]3CC[C@H]2C(=O)N1Cc1ccccc1`, the composite z-score is -0.51 in [1]; 0.887 in experiment [2]; -0.109 in experiment [3]; 0.186 in experiment [4]; 0.189 in [5]; -0.226 in experiment [6]. Moreover, the composite z-score is -0.263 in experiment [7]; 0.223 in experiment [9]; -0.274 in experiment [10]; -1 in experiment [11]; -0.336 in experiment [15]; -0.234 in [17]. Moreover, the composite z-score in [18] is 0.439; in experiment [19], 0.273; in experiment [20], -0.126. The z-score in [8] was 0.224 (inactive); in experiment [12], -2.04 (inactive); in experiment [13] it was -2.07 (inactive); in experiment [14], -1.04 (inactive); in experiment [16] it was 0.582 (inactive).

For the compound `CCCC[C@@H]1CN2[C@@H](CC[C@@H](C)[C@@H]2c2ccc(Br)cc2)C(=O)O1`, the composite z-score is -0.519 and -0.353 in experiment [1]; 0.191 and 0.217 in [2]; -0.111 and -0.0736 in experiment [3]; 0.458 and 0.656 in [4]; 0.333 and 0.493 in experiment [5]; 0.48 and 0.847 in experiment [6]. For the same compound, the composite z-score is 0.602 and 0.965 in experiment [7]; 0.0218 and 0.0109 in experiment [9]; -0.142 and -0.306 in experiment [10]; 1.38 and 0.811 in [11]; 1.93 and 1.44 in experiment [15]; -0.0446 and -0.239 in [17]. Moreover, the composite z-score in experiment [18] is 0.0666 and -0.156; in experiment [19], 0.287 and 0.683; in [20] it was -0.141 and 0.0021. The z-score in [8] is 0.427 (inactive) and -0.286 (inactive); in experiment [12], 0.301 (inactive) and 0.0912 (inactive); in experiment [13], -17.2 (active) and -6.6 (inactive); in [14] it was -0.278 (inactive) and 0.42 (inactive); in [16], 0.133 (inactive) and 0.153 (inactive).

As to `C[C@@H]1CC[C@H]2C(=O)N3[C@@H](CC[C@@H](C)[C@@H]3c3ccc(-c4ccco4)cc3)C(=O)N2[C@H]1c1ccc(-c2ccco2)cc1`, the composite z-score in [1] is -0.23 and 1.14; in [2], 0.762 and 1.98; in experiment [3] it was -0.0084 and -0.0668; in experiment [4] it was 0.906 and 1.16; in experiment [5], 0.422 and 1.15; in experiment [6] it was 0.992 and 0.667. The composite z-score in [7] is 1.29 and 1.3; in experiment [9] it was 0.443 and 1.26; in experiment [10], 0.132 and 0.259; in experiment [11] it was 1.56 and 1.49; in [15], 2.17 and 0.787; in [17], 0.0935 and 0.525. Further, the composite z-score in experiment [18] is 1.34 and 1.77; in experiment [19], 1.04 and 1.06; in experiment [20], 0.0374 and 0.181. In addition, the z-score in experiment [8] is -0.248 (inactive) and 0.445 (inactive); in experiment [12], -0.0519 (inactive) and -0.0158 (inactive); in experiment [13] it was 0.453 (inactive) and -1.28 (inactive); in experiment [14], 0.849 (inactive) and -0.324 (inactive); in [16] it was 0.196 (inactive) and 0.917 (inactive).
